Where “and” joins values, the source holds several entries; their conditions need not be identical. Identical values can stand only once. Calls of active or inactive are those of the source. The calls were made as follows: active = hit-call score of the fitted dose curve at least 0.9, where 1 is the maximum; inactive = score below 0.9.
Read-out: KRT18 (gene 3875)
Test: BSK_BF4T_Keratin818: BioMAP Diversity Plus: BF4T Assay for Keratin 818 Biomarker Activity (AID 2284266)
Details: primary human bronchial epithelial cells with fibroblasts
Summary of the method: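 Keratin 8/18 levels quantified by ELISA after 24 h chemical treatment of bronchial epithelial cell/dermal fibroblast co-cultures, fitted in positive direction relative to DMSO. Parallel SRB staining tracks overt cytotoxicity.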

Compound | outcome | AC50
CC(C)(C)C(=O)CC(=O)C(F)(F)C(F)(F)C(F)(F)F | inactive | 
O=C(O)C(F)(F)C(F)(F)OC(F)(F)F | inactive | 
OCC(F)(F)C(F)(F)C(F)(F)C(F)(F)C(F)(F)C(F)(F)F | inactive | 
FC(F)(F)C(F)(F)C(F)(F)C(F)(F)C(F)(F)C(F)(F)C(F)(F)Br | inactive | 
C=C(C)C(=O)OCC(F)(F)C(F)(F)C(F)(F)F | inactive | 
OCC(F)(F)C(F)(F)C(F)(F)C(F)(F)C(F)(F)C(F)F | inactive | 
C=CC(F)(F)C(F)(F)C(F)(F)C(F)(F)C(F)(F)C(F)(F)C(F)(F)C(F)(F)F | inactive | 
Cc1ccc(S(=O)(=O)OCC(F)(F)C(F)(F)C(F)(F)C(F)(F)C(F)(F)C(F)F)cc1 | inactive | 
N=C(N)C(F)(F)C(F)(F)C(F)(F)C(F)(F)C(F)(F)C(F)(F)C(F)(F)F | inactive | 
CCO[Si](CCC(F)(F)C(F)(F)C(F)(F)C(F)(F)C(F)(F)C(F)(F)F)(OCC)OCC | inactive | 
FC(F)(F)C(F)(F)CNCC(F)(F)C(F)(F)F | inactive | 
C=CC(=O)OCC(F)(F)C(F)(F)C(F)(F)C(F)(F)COC(=O)C=C | inactive | 
FC(F)(F)C(F)(F)C(F)(F)C(F)(F)C(F)(F)C(F)(F)CC1CO1 (stereo unspecified) | inactive | 
OCCCC(F)(F)C(F)(F)C(F)(F)F | inactive | 
O=C(Cl)C(F)(F)C(F)(F)C(F)(F)C(F)(F)C(F)(F)C(F)(F)C(F)(F)C(F)(F)F |  | 44.5 µM (active) and 46.1 µM (active) and 44.3 µM (active)
O=C(O)C(F)(F)C(F)(F)C(F)(F)C(F)(F)C(F)(F)C(F)(F)C(F)(F)C(F)(F)Cl |  | 45 µM (active) and 49.7 µM (active)
FC(F)(F)C(F)(F)C(F)(F)C(F)(F)C(F)(F)CCI | inactive | 

Compound | outcome | AC50
O=C(O)C(F)(F)C(F)(F)C(F)(F)C(F)(F)C(F)(F)C(F)(F)C(F)(F)C(F)(F)C(F)(F)C(F)F |  | 22.7 µM (active) and 30 µM (active)
O=P(O)(O)OCCC(F)(F)C(F)(F)C(F)(F)C(F)(F)C(F)(F)C(F)(F)F | inactive | 
FC(F)(Br)C(F)(F)C(F)(F)C(F)(F)C(F)(F)C(F)(F)Br | inactive | 
OCC(F)(F)C(F)(F)C(F)(F)F | inactive | 
O=C(O)C(F)(F)C(F)(F)C(F)(F)C(F)(F)C(F)(F)C(F)(F)C(F)(F)C(F)(F)C(F)(F)C(F)(F)C(F)(F)C(F)(F)F | inactive | 
O=S(=O)(OCC(F)F)C(F)(F)F | inactive | 
FC(F)(F)C(F)(F)C(F)(F)CI | inactive | 
FC(F)(I)C(F)(F)C(F)(F)C(F)(F)I |  | 46.6 µM (active) and 47.8 µM (active) and 47.4 µM (active)
FC(F)(F)C(F)(F)C(F)(F)C(F)(F)C(F)(F)C(F)(F)C(F)(F)I | inactive | 
OCCCC(F)(F)C(F)(F)C(F)(F)C(F)(F)C(F)(F)C(F)(F)C(F)(F)F |  | 23.7 µM (active) and 47.1 µM (active)
COC(=O)CCC(F)(F)C(F)(F)C(F)(F)C(F)(F)F | inactive | 
OCC(F)(F)C(F)(F)C(F)(F)C(F)F | inactive | 
FC1CC(F)(F)C(F)(F)C1(F)F (stereo unspecified) | inactive | 
O=C(O)C(F)(F)C(F)(F)C(F)(F)C(F)(F)F | inactive | 
O=S(=O)(O)C(F)(F)C(F)(F)C(F)(F)C(F)(F)C(F)(F)C(F)(F)C(F)(F)F | inactive | 
O=C(CC(=O)C(F)(F)C(F)(F)F)C(F)(F)F | inactive | 

Read-out: not listed separately
Test: BSK_MyoF_SRB: Viability Assessment in the BioMAP Diversity Plus: MyoF Assay (AID 2284267);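 also: total protein by SRB absorbance in parallel cultures as cytotoxicity measure; cells assessed 24 h after compound addition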
Details: primary human lung fibroblasts
Summary of the method: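 Cytotoxicity read-out: after 10% TCA fixation, parallel human lung fibroblast cultures were stained with 0.1% SRB at 24 h post-dosing and read at 560 nm; DMSO served as baseline.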

Compound | outcome | AC50
FC(F)(F)C(F)(F)C(F)(F)C(F)(F)C(F)(F)C(F)(F)C(F)(F)Br | inactive | 
C=CC(F)(F)C(F)(F)C(F)(F)C(F)(F)C(F)(F)C(F)(F)C(F)(F)C(F)(F)F | inactive | 
Cc1ccc(S(=O)(=O)OCC(F)(F)C(F)(F)C(F)(F)C(F)(F)C(F)(F)C(F)F)cc1 | inactive | 
CCO[Si](CCC(F)(F)C(F)(F)C(F)(F)C(F)(F)C(F)(F)C(F)(F)F)(OCC)OCC | inactive | 
FC(F)(F)C(F)(F)C(F)(F)C(F)(F)C(F)(F)CCI | inactive | 
O=C(O)C(F)(F)C(F)(F)C(F)(F)C(F)(F)C(F)(F)C(F)(F)C(F)(F)C(F)(F)C(F)(F)C(F)F |  | 21.3 µM (active) and 21.9 µM (active)
O=C(O)C(F)(F)C(F)(F)C(F)(F)C(F)(F)C(F)(F)C(F)(F)C(F)(F)C(F)(F)C(F)(F)C(F)(F)C(F)(F)C(F)(F)F | inactive | 
O=S(=O)(OCC(F)F)C(F)(F)F | inactive | 
FC(F)(F)C(F)(F)C(F)(F)CI | inactive | 
FC(F)(F)C(F)(F)C(F)(F)C(F)(F)C(F)(F)C(F)(F)C(F)(F)I |  | 4.81 µM (active) and 4.71 µM (active)
OCCCC(F)(F)C(F)(F)C(F)(F)C(F)(F)C(F)(F)C(F)(F)C(F)(F)F |  | 44.8 µM (active) and 56.2 µM (active)
OCC(F)(F)C(F)(F)C(F)(F)C(F)F | inactive | 
O=C(CC(=O)C(F)(F)C(F)(F)F)C(F)(F)F | inactive | 

Source: PubChem BioAssay (EPA / NIEHS)
